Only some compounds are listed: those with a hit (about 5.5% of all), similar ones and a draw of the others.
Gal4-VP16 FLuc = Gal4-VP16 reporter inhibition counter-screen | Drosophila S2 Gal4-VP16 UAS-luciferase, luminescence, 20 h | Potency, µM (series often up to 53.6 µM), for the others: at the top dose activity, negative = inhibition, most hits filed as inhibitors | 3.5% of 310,000 active;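 note: Gal4-VP16 expression switched on by copper sulfate through the metallothionein promoter; % is set by controls: 0 for no effect and ±100 for the full control effect; nearly all actives have a fitted effect of over 50% in size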
Chronic BCR inh = chronic active BCR signaling inhibition | ABC-DLBCL IkBa-CBG/CBR reporter, luminescence ratio, 4 h | Potency, µM (top dose mostly 46.1 µM), for the others: top-dose activity change, negative = inhibition, most hits filed as inhibitors | 0.05% of 340,000 active | AID 493014; active = well fitted inhibition curve with a large enough effect in the signal ratio, with a control signal flat, not every such curve was filed as active; inconclusive = small, poorly fitted or top-dose-only effect, or effect the other way, or a change in a side signal; the % refers to the signal ratio;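 note: plate controls were basal doxycycline-induced cells for no effect and cells given 10 µM MG132 for full effect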
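Cell line TMD8 (human ABC DLBCL), stably expressing tet-inducible CBG68-IkBa fusion and CBR; IMDM/0.5% FBS; cpd up to 46 uM; dox induction, 4 h, 37C/5% CO2; dual luminescence; green/red ratio; MG132 control.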
Mito fusion act = mitochondrial division inhibition or fusion activation | S. cerevisiae fusion-defective mutant growth rescue, CellTiterGlo 48 h | Potency, µM (highest dose often 46.1 µM), for inactives: at the top dose growth rescue (activation), usual class: activators | 0.23% of 320,000 active | AID 485298; note: % of control where 0% means no effect; nearly all actives have a fitted effect of over 45% in size
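Yeast fusion mutant, YPEG (non-fermentable carbon), compound, 48 h at 37C non-permissive; CellTiterGlo added, 10 min RT, luminescence read. Rescued growth = division inhibition.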
Integrin act MD = activators of alpha7 integrin expression for muscular dystrophy. alpha7betagal myoblasts, beta-gal FDG fluorescence, 48 h. 0.064% of 350,000 active. Potency, µM (titrated, usually from 38.3 µM), for inactives: at the highest dose activation, usual class: activators;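 note: 100% = response of the positive control SU9516; nearly all actives have a fitted effect of over 60% in size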
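alpha7betagal+/- myoblasts (passage 13, 250/well) treated 48 h at 37C with compounds at 1:260 dilution of DMSO stock. Lysed, then beta-galactosidase activity read as FDG fluorescence (ex 480/em 540) after 30 min, with pre-read for autofluorescence.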
uPA generation = cell surface uPA generation inhibition | cell surface uPA generation assay, qHTS | Potency, µM (top dose mostly 38.3 µM), without a hit: top-dose activity change, negative = inhibition, hits mostly inhibitors | 0.31% of 330,000 active; active = well fitted inhibition curve with a large enough effect; inconclusive = small, poorly fitted or top-dose-only effect; inactive = no such curve, though single readings can be large or run the other way; tested in mouse RAW 264.7 cells; note: % is set by controls: 0 for no effect and ±100 for the full control effect; nearly all actives have a fitted effect of over 55% in size
RORg inh = blocks mouse ROR gamma transcriptional activity; Drosophila S2 Gal4-RORgamma UAS-luciferase reporter, 20 h; 5.4% of 310,000 active; Potency, µM (titrated, usually from 53.6 µM), for inactives: at the highest dose activity change, negative = inhibition, hits mostly inhibitors; P51450; note: % is set by controls: 0 for no effect and ±100 for the full control effect; nearly all actives have a fitted effect of over 60% in size
Target sequence (P51450 whole entry, looked up, the tested form may be a part): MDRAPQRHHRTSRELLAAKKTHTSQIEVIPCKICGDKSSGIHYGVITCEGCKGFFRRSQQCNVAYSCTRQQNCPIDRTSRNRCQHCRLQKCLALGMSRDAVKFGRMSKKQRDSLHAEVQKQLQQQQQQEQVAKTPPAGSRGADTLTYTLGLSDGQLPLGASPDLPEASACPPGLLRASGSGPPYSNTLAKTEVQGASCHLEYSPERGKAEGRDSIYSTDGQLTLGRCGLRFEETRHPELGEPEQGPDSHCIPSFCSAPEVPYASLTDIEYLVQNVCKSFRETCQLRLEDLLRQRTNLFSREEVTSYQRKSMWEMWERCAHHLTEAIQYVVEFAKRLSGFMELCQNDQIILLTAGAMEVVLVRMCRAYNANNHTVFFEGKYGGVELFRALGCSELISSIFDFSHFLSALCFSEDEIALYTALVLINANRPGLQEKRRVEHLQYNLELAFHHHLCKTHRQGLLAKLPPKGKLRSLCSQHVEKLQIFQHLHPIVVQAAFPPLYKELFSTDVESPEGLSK
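Stably transfected Drosophila Schneider cells are the test system, with ROR gamma fused to Gal4 and luciferase under UAS control; luminescence is read after 20 hr of 700 uM copper sulfate induction at ambient temperature.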
Active calls of the source: *; u = inconclusive; x = no result shown; [ ] = dose if it differs, or a comment. Unless noted, calls come from the whole dose curve; as a rule, active = well fitted curve in the direction sought with a large enough effect; inconclusive = small, poorly fitted or top-dose-only effect, or another doubt; inactive = no such curve, though single readings can be large; an effect the other way counts as inactive or inconclusive. Potency is the fitted concentration of half-maximal effect.

SMILES	Gal4-VP16 FLuc	Chronic BCR inh	Mito fusion act	Integrin act MD	uPA generation	RORg inh
CN(Cc1ccccc1)C(=O)c1[nH]cnc1C(=O)N[C@@H](Cc1ccccc1)C(=O)OCc1ccccc1	10µM*	u	-1%	-5%	-2%	10µM*
Cc1ncc(CO)c(/C=N/Nc2ccc(C(F)(F)F)cn2)c1O	16µM*	2%	-14%	1%	4%	u
COc1ccc(CCN2C(=O)CSC2c2ccc(OC)c(OC)c2)cc1OC (stereo not given)	-13%	u	-1%	-34%	11%	41%
Cn1c(SCC(=O)c2ccccc2F)nnc1C1CC1	11µM*	u	1%	-10%	-1%	u
CCOC(=O)Cc1csc(NC(=S)NC(=O)c2ccc(C)cc2)n1	8.9µM*	u	1%	3%	u	5µM*
COc1cccc(-c2c(C(=O)N/N=C/c3ccc(C)o3)nnn2-c2nonc2N)c1	u	u	-2%	10%	5%	10µM*
Cc1cc(C(=O)N[C@@H](c2ccccc2)[C@]2(C)C[C@H]2[C@@H](C)C(=O)Nc2ccc3ccccc3c2)n(C)n1	-15%	x	x	x	x	0%
Cc1cccc(-c2nc3cc(NC(=O)C4CCCO4)ccc3o2)c1 (stereo not given)	u	u	-2%	-15%	-9%	0.28µM*
CCN1CCN(CCCNC(=O)c2ccc(/C=C3/Sc4ccccc4N(Cc4ccccc4F)C3=O)cc2)CC1	u	u	-1%	-59%	-8%	u
COc1ccc(OCC(O)CNS(=O)(=O)c2cccs2)cc1 (stereo not given)	-13%	u	-2%	22%	9%	-21%
CCOc1ccccc1NC(=S)NC1CCCCC1	-6%	6%	4%	-1%	0%	15%
COn1c(=S)[nH]c2ccccc2c1=O	2%	u	-1%	8%	10%	u
COCCn1c(N)c(C(=O)OCc2ccccc2)c2nc3ccccc3nc21	14µM*	5%	4%	-17%	2%	u
Cc1ccccc1NC(=S)N(CCN(C)C)C(C)c1ccccn1 (stereo not given)	5%	-1%	-2%	6%	-3%	u
CC(=O)Nc1ccc(NC(=O)/C=C/c2ccc3c(c2)OCO3)cc1	-14%	-5%	-4%	-27%	4%	10%
CCc1cccc(C)c1NC(=S)NCc1ccccc1	32µM*	u	-3%	-26%	-2%	3.5µM*
N#Cc1ccccc1NC(=O)CSC1=Nc2ccccc2C2CC=NN12 (stereo not given)	u	20µM*	-1%	-7%	-6%	11µM*
Cc1ccc(S(=O)(=O)N(Cc2n[nH]c(=S)n2-c2ccccc2)c2ccccc2)cc1	-4%	8%	6%	-19%	1%	u
O=c1[nH]c2cc(Cl)c(O)cc2o1	-1%	x	x	x	x	40%
Cc1cc(O)ccc1NC(=S)NC(=O)c1cncc(Br)c1	0.56µM*	u	5%	8%	u	0.79µM*
O=C(NN=C1CCCC1)c1n[nH]c2c1CCCC2	-2%	u	-6%	-3%	u	-19%
Cc1cccc(NC(=S)Nc2ccccn2)c1C	1.8µM*	u	-5%	8%	3%	1.1µM*
CCCCc1n[nH]c(=S)n1Cc1ccc(C)cc1	u	-10%	-1%	16%	6%	5.6µM*
CSc1nc(N)c2ncn([C@@H]3O[C@H](COP(=O)(O)OP(=O)(O)OP(=O)(O)O)[C@@H](O)[C@H]3O)c2n1	x	x	-49%	x	x	x
O=C(NC(=S)Nc1ccccc1)c1ccc(Br)o1	0%	3%	-10%	0%	-2%	3.2µM*
SMILES	Gal4-VP16 FLuc	Chronic BCR inh	Mito fusion act	Integrin act MD	uPA generation	RORg inh
CCOC(=O)COc1cccc2c(=O)n(CC(=O)NCc3ccc(F)cc3)ccc12	-6%	u	3%	13%	0.056µM*	-4%
Cc1ccccc1NC(=S)NCCc1c[nH]c2ccccc12	11µM*	-4%	-7%	-2%	5%	7.9µM*
Cc1cc(C)c(S(=O)(=O)NCC(c2ccco2)N2CCN(c3ccccc3)CC2)c(C)c1 (stereo not given)	x	-13%	x	x	x	x
CC(Oc1ccccc1)C(=O)N1CCN=C1SCc1ccccc1 (stereo not given)	-6%	-2%	0%	-16%	-3%	-20%
CCN(CC)CCCNc1cc(C)nc2cc(-c3cccs3)nn12	u	-7%	2%	-18%	-5%	11µM*
COc1ccc(/C=C2/SC(=S)N(CCCC(=O)Nc3ccccc3C(=O)O)C2=O)cc1	3.5µM*	u	3%	-29%	-1%	1.4µM*
CN(C(=S)Nc1ccc(Oc2ccccc2)cc1)C1CCCCC1	u	4%	26%	-52%	-1%	-42%[10 µM]
CC[C@H](C)C(=O)O[C@@H]1C[C@H](C)C=C2C=C[C@H](C)[C@@H](CC[C@H]3C[C@@H](O)CC(=O)O3)[C@H]21	2%[17 µM]	x	x	x	x	16%[16.9 µM]
CC(OC(=O)c1snc(C(=O)NC2CCCCC2)c1N)C(=O)NC(C)(C)C (stereo not given)	u	u	24%	-41%	6%	u
O=[N+]([O-])c1ccc(N/N=C/c2cn(Cc3ccc(F)cc3)c3ccccc23)nc1	6.3µM*	3%	-1%	7%	-2%	u
CCCN(CCC)C(=S)NC(=O)c1ccc(-c2ccccc2)cc1	0.13µM*	u	11%	-47%	x	0.5µM*
CCCC1=C(C(=O)OCC)C(/C=C/c2ccccc2)n2ncnc2N1 (stereo not given)	-3%	u	-1%	-23%	x	20µM*
Cc1cc(C)nc(N/N=C/c2cccc([N+](=O)[O-])c2)n1	4%	1%	-4%	-8%	5%	4%
O=C(CCS(=O)(=O)c1ccccc1)Nc1nc2ccc(F)cc2s1	x	14%	-3%	-47%	-8%	x
CCN(CC)c1ccc(/C=N/NC(=S)NCc2ccccc2)c(O)c1	7.1µM*	-1%	8%	-26%	-10%	8.9µM*
O=C(Nc1nccs1)c1csc2c1CCCC2	10µM*	u	23%	9%	0%	u
O=C1/C(=C/c2ccccc2)SC(=S)N1C1CCS(=O)(=O)C1 (stereo not given)	u	-3%	-3%	7%	-3%	10%
CCOc1ccccc1NC(=S)NC(=O)C1CCCCC1	6.3µM*	-6%	0%	-66%	-1%	5.6µM*
CC(C)(C)OC(=O)C[C@@H]1C/C=C\C[C@H](CC(=O)N(CCO)Cc2ccccc2)C(=O)N[C@H](Cc2ccccc2)COC1=O	x	0%	x	-18%	19%	x
CC(C)CNC(=S)N1CCC(Cc2ccccc2)CC1	u	-1%	-7%	-40%	-3%	10µM*
COc1ccc(OC)c(NC(=S)NCc2ccccc2OC)c1	-7%[10 µM]	-2%	0%	35%	1%	7.1µM*
COc1ccccc1-n1c(-c2cc(-c3ccc(F)cc3)n[nH]2)n[nH]c1=S	-3%	-19%	3%	39%	-3%	7.9µM*

Screening results from PubChem BioAssay.
